High-throughput results: PubChem, several laboratories
In the library only some 2.3% were active in any assay of this set; here they are far more common.
TPT1 inhibitor: inhibitors of Candida albicans tRNA 2'-phosphotransferase TPT1; recombinant caTPT1, FP RNA substrate dephosphorylation; 300,000 tested, 0.81% active; inhibition, % at 5 µM;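 active = inhibition above the mean of all tested compounds plus 3 SD, set per screening campaign, cut at about 24% in these data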;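 note: plate controls were DMSO alone for no effect and ferristatin control at 100 nM for full effect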
IDE act: boosts human insulin-degrading enzyme activity in HEK cells; P14735; FAbeta-B cleavage, fluorescence polarization; 0% vehicle, 100% cell-free pure enzyme wells; activation, % at 5.96 µM; 340,000 tested, 0.073% active;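 active = activation above the mean of all tested compounds plus 3 SD, set per screening campaign, cut at about 17% in these data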
Target sequence (P14735 whole entry, looked up): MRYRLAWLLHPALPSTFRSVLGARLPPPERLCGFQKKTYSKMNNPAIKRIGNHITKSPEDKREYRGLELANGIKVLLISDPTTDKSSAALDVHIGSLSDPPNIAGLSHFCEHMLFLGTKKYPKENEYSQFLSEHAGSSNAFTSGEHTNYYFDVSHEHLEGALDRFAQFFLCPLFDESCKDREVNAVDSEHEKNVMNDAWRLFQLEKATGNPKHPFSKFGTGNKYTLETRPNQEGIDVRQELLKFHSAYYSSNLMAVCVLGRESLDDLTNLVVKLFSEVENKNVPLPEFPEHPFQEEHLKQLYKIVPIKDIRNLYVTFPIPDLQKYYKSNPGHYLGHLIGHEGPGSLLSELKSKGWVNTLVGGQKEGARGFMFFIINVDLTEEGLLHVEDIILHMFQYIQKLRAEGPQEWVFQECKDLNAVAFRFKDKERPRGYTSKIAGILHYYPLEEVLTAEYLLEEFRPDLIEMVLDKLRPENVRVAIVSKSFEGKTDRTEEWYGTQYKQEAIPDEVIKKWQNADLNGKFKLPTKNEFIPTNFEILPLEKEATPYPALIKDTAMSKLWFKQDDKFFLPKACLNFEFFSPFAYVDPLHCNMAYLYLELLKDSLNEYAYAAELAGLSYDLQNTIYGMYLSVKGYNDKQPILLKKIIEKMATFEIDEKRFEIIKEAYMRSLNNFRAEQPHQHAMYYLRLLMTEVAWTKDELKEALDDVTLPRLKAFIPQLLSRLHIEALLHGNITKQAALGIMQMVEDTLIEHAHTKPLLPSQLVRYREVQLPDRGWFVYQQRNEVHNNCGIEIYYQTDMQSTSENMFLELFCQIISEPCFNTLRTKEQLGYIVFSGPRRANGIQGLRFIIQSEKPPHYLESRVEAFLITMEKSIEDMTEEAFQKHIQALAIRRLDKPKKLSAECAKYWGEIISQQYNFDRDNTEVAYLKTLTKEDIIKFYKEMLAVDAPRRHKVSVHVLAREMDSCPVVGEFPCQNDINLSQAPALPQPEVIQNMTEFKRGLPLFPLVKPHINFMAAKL
IDE inh: inhibits human insulin-degrading enzyme in HEK cells; P14735; FAbetaB cleavage, fluorescence polarization; inhibition, % at 5.59 µM; 320,000 tested, 0.41% active; AID 434962;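 active = percent inhibition above the average of all tested compounds plus 3 SD, set per screening campaign, cut at about 16% in these data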;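 note: IDE supplied by intact live HEK cells; FP after avidin binding of uncleaved biotin substrate so inhibition keeps polarization high; 0% = DMSO wells and 100% = 60 µM reference IDE inhibitor Ii1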
Rin1-Abl PPI inh: human Rin1-Abl interaction inhibition. TR-FRET Rin1/Abl binding, biochemical. inhibition, % at 7.35 µM. 360,000 tested, 0.4% active. AID 588664; in the data active = inhibition above about 5%, passing the limit was not always enough
Calb FLC: C. albicans growth modulation with fluconazole; C. albicans CaCi-2 (fluconazole-resistant clinical isolate) + fluconazole, Alamar Blue growth, 48 h; growth inhibition, % (test concentration not listed); 300,000 tested, 0.57% active; AID 1979;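 active = growth inhibition above about 58% in most replicates, limit read from the data, passing the limit was not always enough; inconclusive = exactly half the replicates above a set limit; inactive = most replicates below a set limit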;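 note: all wells also contain fluconazole at 8 µg/ml as a sub-toxic cotreatment; 0% = median of DMSO wells and 100% = median of geldanamycin control wells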
Rpn11 inh: blocks the human proteasome subunit Rpn11. 360,000 tested, 0.59% active. human 26S proteasome, Ub4-pepOG fluorescence polarization; 20S core pre-blocked with epoxomicin. O00487. AID 588493. inhibition, % at 20 µM;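 active = inhibition at 20 µM, scaled to each plate's controls, above about 33%, limit read from the data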
The depositor's hits bear a star.

Results for COc1ccc(C2Nc3ccccc3C(=O)N2O)cc1OC (configuration not stated) ?
TPT1 inhibitor: -4; IDE act: 3; IDE inh: -1; Rin1-Abl PPI inh: 2; Calb FLC: 97*; Rpn11 inh: -6

What do the screens show for `O=c1c(-c2c(O)cc(O)c3c2O[C@H](c2ccc(O)cc2)CC3)c(-c2ccc(O)cc2)oc2cc(O)cc(O)c12`?
IDE act: 2; IDE inh: 0; Rin1-Abl PPI inh: 3; Rpn11 inh: 29

What do the screens show for `Cc1ccc(NC(=S)NC(=O)C2CC2)cc1Cl`?
IDE act: 5; Rin1-Abl PPI inh: 2; Calb FLC: 112*; Rpn11 inh: -4

What do the screens show for `C[C@H]1CCCCO[C@H](CN(C)C(=O)C2CCCCC2)[C@@H](C)CN([C@@H](C)CO)C(=O)c2cc(NC(=O)NC3CCCCC3)ccc2O1`?
Rin1-Abl PPI inh: -3; Rpn11 inh: 2

What do the screens show for `ClC1(Cl)CC1CSc1nc2ccccc2[nH]1` (configuration not stated)?
TPT1 inhibitor: -2; IDE act: -1; IDE inh: -6; Rin1-Abl PPI inh: 3; Calb FLC: -17; Rpn11 inh: -1

What do the screens show for `O=C(CCC(=O)Nc1ccc(Cl)cc1Cl)N/N=C/c1ccc([N+](=O)[O-])o1`?
TPT1 inhibitor: -6; IDE inh: -1; Rin1-Abl PPI inh: 1; Calb FLC: 101*; Rpn11 inh: -6

Results for O=[N+]([O-])c1ccc(NCCCO)c(S(=O)(=O)N2CCOCC2)c1 ?
TPT1 inhibitor: 0; IDE act: 5; IDE inh: -3; Rin1-Abl PPI inh: -5; Calb FLC: 2; Rpn11 inh: -2

How did CCOc1ccc(-c2nc3n(c(=O)c2C#N)CCS3)cc1 do in these assays?
TPT1 inhibitor: 1; IDE act: 0; IDE inh: -1; Rin1-Abl PPI inh: -2; Calb FLC: -15; Rpn11 inh: 10

Results for Cc1ccc(Cl)cc1NC1=NC(=S)N(C(C)C)C12CCCCC2 ?
TPT1 inhibitor: -5; IDE act: 6; IDE inh: 0; Rin1-Abl PPI inh: -2; Calb FLC: 6; Rpn11 inh: 4

Results for Cc1ccc(C(C)C)c(OCC(=O)Nc2cccc(S(=O)(=O)NC3=NCCCCC3)c2)c1 ?
TPT1 inhibitor: 2; IDE act: 5; IDE inh: -5; Rin1-Abl PPI inh: -1; Calb FLC: -7; Rpn11 inh: -4

Results for OCc1ccnc2c(O)cccc12 ?
TPT1 inhibitor: 0; IDE act: 3; IDE inh: -5; Rin1-Abl PPI inh: 4; Calb FLC: 107*; Rpn11 inh: 3

How did CCCc1ccc(OCC(=O)Nc2cc(S(=O)(=O)CC)ccc2O)cc1 do in these assays?
TPT1 inhibitor: 2; IDE act: 7; IDE inh: 1; Rin1-Abl PPI inh: 6; Calb FLC: 90*; Rpn11 inh: -6

What do the screens show for `S=c1[nH]cnc2sc(-c3ccccc3)cc12`?
TPT1 inhibitor: -2; IDE act: -17; IDE inh: 19*; Rin1-Abl PPI inh: -14; Calb FLC: -28; Rpn11 inh: 2

Results for CC(C)(C)NC(=S)N/N=C/c1cc(Br)c(O)c(Br)c1 ?
TPT1 inhibitor: -1; IDE act: 3; IDE inh: -13; Rin1-Abl PPI inh: 3; Calb FLC: 76*; Rpn11 inh: -4

What do the screens show for `COc1ccc(C(=O)N2CCN(c3cccc(Cl)c3)CC2)cc1`?
TPT1 inhibitor: -4; IDE act: 5; IDE inh: 10; Rin1-Abl PPI inh: 4; Calb FLC: 19; Rpn11 inh: 0

What do the screens show for `Cc1nc2c(cnn2CCO)c(=O)[nH]1`?
IDE act: 3; Rin1-Abl PPI inh: -2; Rpn11 inh: 4

Results for CCCOc1cccc(C(=O)Nc2cccnc2)c1 ?
TPT1 inhibitor: 0; IDE act: 1; IDE inh: -8; Rin1-Abl PPI inh: -3; Calb FLC: 110*; Rpn11 inh: -6

What do the screens show for `CCCc1cc(=O)[nH]c(SCC)n1`?
TPT1 inhibitor: -3; IDE act: -1; IDE inh: 7; Rin1-Abl PPI inh: 4; Calb FLC: 22; Rpn11 inh: -7

How did O=C(NC1CCCC1)c1cnn2c(C(F)(F)F)cc(-c3ccc4c(c3)OCO4)nc12 do in these assays?
TPT1 inhibitor: -4; IDE act: 19*; IDE inh: -2; Rin1-Abl PPI inh: 0; Calb FLC: -15

How did CC(OC(=O)c1ccc(Cl)nc1)C(=O)NC1(C#N)CCCCC1 (configuration not stated) do in these assays?
TPT1 inhibitor: 3; IDE act: 18*; IDE inh: 2; Rin1-Abl PPI inh: 5; Calb FLC: -12; Rpn11 inh: -11

How did CC(C)(C)c1ccc(Cc2n[nH]c(=S)[nH]c2=O)cc1 do in these assays?
TPT1 inhibitor: -1; IDE act: 4; IDE inh: 5; Rin1-Abl PPI inh: 4; Calb FLC: 78*; Rpn11 inh: 0

What do the screens show for `COc1ccc(-c2csc(N(CC3CCCO3)C(=O)c3ccco3)n2)cc1` (configuration not stated)?
TPT1 inhibitor: 0; IDE act: 1; IDE inh: -2; Rin1-Abl PPI inh: -6; Calb FLC: 98*; Rpn11 inh: 0

Results for CCOC(=O)c1cnc2ccc(C)cc2c1Nc1ccc(N2CCOCC2)cc1 ?
TPT1 inhibitor: -1; IDE act: 3; IDE inh: 3; Rin1-Abl PPI inh: -4; Calb FLC: 96*; Rpn11 inh: -1

Results for COc1cc(/C=C2/C(=O)N(c3ccc(C(=O)O)cc3)N=C2C)cc(OC)c1O ?
IDE act: -3; Rin1-Abl PPI inh: 0; Calb FLC: 8; Rpn11 inh: 33

How did CCOc1ccc(Nc2nc(NCC3CCCO3)c3ccccc3n2)cc1 (configuration not stated) do in these assays?
TPT1 inhibitor: 2; IDE act: 4; IDE inh: 1; Rin1-Abl PPI inh: 3; Calb FLC: 99*; Rpn11 inh: -9

Results for CC1CCCN(Cc2nc(Cc3ccccc3Cl)no2)C1 (configuration not stated) ?
TPT1 inhibitor: -2; IDE act: 6; IDE inh: 2; Rin1-Abl PPI inh: -4; Calb FLC: 6; Rpn11 inh: -5

Results for CCOC(=O)[C@H]1[C@H]2COc3ccc(Cl)cc3[C@@H]2N2C(=O)[C@@H](CO)NC(=O)[C@@]12C ?
IDE act: 1; IDE inh: 3; Rin1-Abl PPI inh: 2; Rpn11 inh: 2

What do the screens show for `CCC(C)Nc1nc(CN2CCOCC2)nc2sc3c(c12)CCC3` (configuration not stated)?
TPT1 inhibitor: 0; IDE act: 1; IDE inh: -1; Rin1-Abl PPI inh: 2; Calb FLC: 24; Rpn11 inh: 14
